Results taken from the supplement of paper PMC9950053.
Structures can show the parent of a compound that is named as a salt.

Each compound was assayed on Danio rerio larvae (5 dpf) (assay: combined optomotor response (time in upper well half, down vs up moving lines, periods 7-14) minus DMSO control (percentage points); higher = stronger optomotor response than DMSO larvae). Conditions: 10 µM; exposure time: 3 h pre-incubation + 3 h imaging.

| Structure (SMILES) | combined optomotor response |
| --- | --- |
| CC(O)(CS(=O)(=O)c1ccc(F)cc1)C(=O)Nc1ccc(C#N)c(C(F)(F)F)c1 (stereo unspecified) [Bicalutamide] | 0.551 |
| CC(C)C[C@H]1C(=O)N2CCC[C@H]2[C@]2(O)O[C@](NC(=O)[C@@H]3C=C4c5cccc6[nH]c(Br)c(c56)C[C@H]4N(C)C3)(C(C)C)C(=O)N12 [Bromocriptine mesylate] | -10.1 |
| C=C1C[C@@H]2[C@H](CC[C@]3(C)C(=O)CC[C@@H]23)[C@@]2(C)C=CC(=O)C=C12 [Exemestane] | 3.71 |
| CC[C@@H](C(N)=O)N1CCCC1=O [Levetiracetam] | 7.27 |
| Cc1cccc([C@H](C)c2c[nH]cn2)c1C [Dexmedetomidine hydrochloride] | -11.4 |
| C=CCN1C[C@H](C(=O)N(CCCN(C)C)C(=O)NCC)C[C@@H]2c3cccc4[nH]cc(c34)C[C@H]21 [Cabergoline] | -6.92 |
| COc1cc2c(cc1OC)C1CC(=O)C(CC(C)C)CN1CC2 (stereo unspecified) [Tetrabenazine] | -0.321 |
| N[C@@H]1C[C@H]1c1ccccc1 [Tranylcypromine hydrochloride] | 9.38 |
| CCN(C)C(=O)Oc1cccc([C@H](C)N(C)C)c1 [Rivastigmine tartrate] | 4.19 |
| CN1C[C@H](C(=O)N[C@]2(C)O[C@@]3(O)[C@@H]4CCCN4C(=O)[C@H](Cc4ccccc4)N3C2=O)C[C@@H]2c3cccc4[nH]cc(c34)C[C@H]21 [Dihydroergotamine mesylate] | 13.2 |
| O=c1[nH]c2ccccc2n1C1CCN(CCCC(c2ccc(F)cc2)c2ccc(F)cc2)CC1 [Pimozide] | -11 |
